{"source": "PubChem BioAssay (EPA / NIEHS)", "note": "Records with an inconclusive call do not appear. Activity calls are given as the source filed them. The calls were made as follows: active = hit-call score of the fitted dose curve at least 0.9, where 1 is the maximum; inconclusive = response in the unintended direction; inactive = score below 0.9.", "data": [{"target": "rat CYP1A2, Cyp1a2 (gene 24297) (UniProt P04799)", "sequence (P04799 whole entry, looked up)": "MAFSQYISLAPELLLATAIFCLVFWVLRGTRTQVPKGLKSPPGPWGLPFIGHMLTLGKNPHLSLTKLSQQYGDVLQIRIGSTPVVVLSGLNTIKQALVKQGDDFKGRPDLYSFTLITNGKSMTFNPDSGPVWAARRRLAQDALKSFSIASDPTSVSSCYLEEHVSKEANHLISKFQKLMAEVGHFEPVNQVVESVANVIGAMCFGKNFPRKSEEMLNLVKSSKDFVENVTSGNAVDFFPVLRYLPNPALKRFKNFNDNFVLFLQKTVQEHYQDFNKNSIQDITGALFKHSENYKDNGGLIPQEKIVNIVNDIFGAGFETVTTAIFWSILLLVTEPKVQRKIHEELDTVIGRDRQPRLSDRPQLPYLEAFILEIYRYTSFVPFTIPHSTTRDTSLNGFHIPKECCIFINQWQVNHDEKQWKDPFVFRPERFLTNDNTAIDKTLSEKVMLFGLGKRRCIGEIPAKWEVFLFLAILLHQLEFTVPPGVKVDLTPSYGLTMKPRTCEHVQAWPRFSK", "experiment": "NVS_ADME_rCYP1A2: NovaScreen (NVS) CYP450-related Enzyme Activity (ADME) Assay for rat CYP1A2 (AID 2283115)", "experimental": "NVS_ADME_rCYP1A2 is a biochemical, single-readout assay that uses extracted gene-proteins in a cell-free assay. Measurements were taken 1 hour after chemical dosing in a 96-well plate.NVS_ADME_rCYP1A2 is one of one assay component(s) measured or calculated from the NVS_ADME_rCYP1A2 assay. It is designed to make measurements of enzyme activity, a form of enzyme reporter, as detected with fluorescence intensity signals by Fluorescence technology.Data from the assay component NVS_ADME_rCYP1A2 was analyzed into 1 assay endpoint. This assay endpoint, NVS_ADME_rCYP1A2, was analyzed in the positive analysis fitting direction relative to Acetonitrile as the negative control and baseline of activity. Using a type of enzyme reporter, loss-of-signal activity can be used to understand changes in the enzymatic activity as they relate to the gene Cyp1a2. Furthermore, this assay endpoint can be referred to as a primary readout, because this assay has produced multiple assay endpoints where this one serves a enzymatic activity function. To generalize the intended target to other relatable targets, this assay endpoint is annotated to the cyp intended target family, where the subfamily is xenobiotic metabolism.\nBinding assays used specific radioligands (tritiated, iodinated) with non-radioactive competitive displacement ligands in agonist or antagonist protocols (as indicated) and various reference compounds and inhibitors to titrate specific binding to receptors and transporters. Most enzyme assays (CYPs, kinases, phosphatases, proteases, HDACs) used recombinant protein and specific substrates (fluorescence mostly, some colorimetric and radioactive) and inhibitors, followed by a biochemical separation of substrate and product. All assays for the biochemical HTS were initially run in duplicate at a single concentration (10 uM for CYP450 assays and 25 uM for all others). […] Each assay was run with positive and negative controls, and concurrent controls on every plate. The follow-up (secondary) screen tested active chemical-pairs in concentration series, as well as a few additional assays not tested in the primary screen, some selected negative inactives, and several cases re-run in the concentration series for confirmatory purposes.", "values": [{"smiles": "CCOP(=O)(NC(C)C)Oc1ccc(SC)c(C)c1", "note": "(stereo unspecified)", "outcome": "inactive"}, {"smiles": "CCC(=O)Nc1ccc(Cl)c(Cl)c1", "outcome": "inactive"}, {"smiles": "Cc1cc(C2CC2)nc(Nc2ccccc2)n1", "outcome": "inactive"}, {"smiles": "CNc1cnn(-c2cccc(C(F)(F)F)c2)c(=O)c1Cl", "outcome": "inactive"}]}, {"target": "rat CYP2A2, Cyp2a2 (gene 24895) (UniProt P15149)", "sequence (P15149 whole entry, looked up)": "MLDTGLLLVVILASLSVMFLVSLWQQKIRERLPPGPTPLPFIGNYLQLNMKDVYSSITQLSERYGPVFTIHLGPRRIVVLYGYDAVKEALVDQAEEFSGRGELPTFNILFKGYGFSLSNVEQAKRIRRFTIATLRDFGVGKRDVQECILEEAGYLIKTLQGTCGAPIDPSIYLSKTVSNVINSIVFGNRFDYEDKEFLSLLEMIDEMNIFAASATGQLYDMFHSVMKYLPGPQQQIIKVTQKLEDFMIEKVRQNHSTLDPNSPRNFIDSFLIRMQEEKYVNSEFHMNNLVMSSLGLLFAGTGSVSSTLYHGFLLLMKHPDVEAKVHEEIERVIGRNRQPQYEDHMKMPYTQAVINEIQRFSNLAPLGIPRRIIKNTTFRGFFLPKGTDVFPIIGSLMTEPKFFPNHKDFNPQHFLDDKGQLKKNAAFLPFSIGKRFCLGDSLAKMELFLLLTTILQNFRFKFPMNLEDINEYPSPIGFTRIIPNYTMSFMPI", "experiment": "NVS_ADME_rCYP2A2: NovaScreen (NVS) CYP450-related Enzyme Activity (ADME) Assay for rat CYP2A2 (AID 2283116)", "method_in_brief": "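Cell-free recombinant rat CYP2A2 activity with fluorogenic substrate, fluorescence read 0.2 h after dosing. Chemicals screened at 10 uM in duplicate, hits then run in concentration-response up to 20 uM; signal loss versus acetonitrile baseline.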", "values": [{"smiles": "CCc1cccc(C)c1N(C(=O)CCl)C(C)COC", "note": "(stereo unspecified)", "AC50": "5.57 µM (active)"}, {"smiles": "CC(C)N(C(=O)SCC(Cl)=C(Cl)Cl)C(C)C", "outcome": "inactive"}, {"smiles": "CCC(=NOC/C=C/Cl)C1=C(O)CC(C2CCOCC2)CC1=O", "note": "(stereo unspecified)", "outcome": "inactive"}]}, {"test_system": "rat CYP2B1, gene 24300", "experiment": "NVS_ADME_rCYP2B1: NovaScreen (NVS) CYP450-related Enzyme Activity (ADME) Assay for rat CYP2B1 (AID 2283117)", "method_in_brief": "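Recombinant rat CYP2B1 with fluorogenic substrate, read at 0.75 h. Primary screen in duplicate at 10 uM; compounds meeting threshold (e.g., 30% inhibition) re-run in concentration-response up to 20 uM. Fitted against acetonitrile control.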", "values": [{"smiles": "CCc1cccc(C)c1N(C(=O)CCl)C(C)COC", "note": "(stereo unspecified)", "AC50": "6.43 µM (active)"}, {"smiles": "CC(C)N(C(=O)SCC(Cl)=C(Cl)Cl)C(C)C", "outcome": "inactive"}, {"smiles": "CCc1cccc(CC)c1N(COC)C(=O)CCl", "AC50": "3.44 µM (active)"}]}, {"target": "rat CYP2C11, Cyp2c11 (gene 29277) (UniProt P08683)", "sequence (P08683 whole entry, looked up)": "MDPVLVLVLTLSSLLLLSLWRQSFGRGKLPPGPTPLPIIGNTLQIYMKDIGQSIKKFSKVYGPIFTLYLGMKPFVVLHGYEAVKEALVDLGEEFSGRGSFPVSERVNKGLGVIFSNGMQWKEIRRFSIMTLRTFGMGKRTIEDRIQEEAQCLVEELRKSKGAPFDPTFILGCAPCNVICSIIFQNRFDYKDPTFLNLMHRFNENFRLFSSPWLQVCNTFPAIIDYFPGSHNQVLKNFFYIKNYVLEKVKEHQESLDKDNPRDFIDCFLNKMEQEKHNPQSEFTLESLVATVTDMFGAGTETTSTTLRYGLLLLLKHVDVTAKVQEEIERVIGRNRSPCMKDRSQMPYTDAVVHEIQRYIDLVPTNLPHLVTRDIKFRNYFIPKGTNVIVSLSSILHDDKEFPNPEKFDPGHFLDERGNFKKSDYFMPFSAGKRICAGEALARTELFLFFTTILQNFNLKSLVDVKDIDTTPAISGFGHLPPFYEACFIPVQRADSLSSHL", "experiment": "NVS_ADME_rCYP2C11: NovaScreen (NVS) CYP450-related Enzyme Activity (ADME) Assay for rat CYP2C11 (AID 2283118)", "method_in_brief": "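Cell-free recombinant rat enzyme with fluorescent substrate; readout 0.33 h after dosing, loss of signal versus acetonitrile control. Initial duplicate single-point at 10 uM; actives rerun in concentration series.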", "values": [{"smiles": "O=[N+]([O-])c1cc(C(F)(F)F)c(Cl)c([N+](=O)[O-])c1Nc1ncc(C(F)(F)F)cc1Cl", "AC50": "2.91 µM (active)"}, {"smiles": "CCOP(=O)(NC(C)C)Oc1ccc(SC)c(C)c1", "note": "(stereo unspecified)", "AC50": "6.43 µM (active)"}, {"smiles": "CCOP(=O)(SC(C)CC)N1CCSC1=O", "note": "(stereo unspecified)", "AC50": "3.88 µM (active)"}]}, {"target": "rat CYP2C13, Cyp2c13 (gene 171521) (UniProt P20814)", "sequence (P20814 whole entry, looked up)": "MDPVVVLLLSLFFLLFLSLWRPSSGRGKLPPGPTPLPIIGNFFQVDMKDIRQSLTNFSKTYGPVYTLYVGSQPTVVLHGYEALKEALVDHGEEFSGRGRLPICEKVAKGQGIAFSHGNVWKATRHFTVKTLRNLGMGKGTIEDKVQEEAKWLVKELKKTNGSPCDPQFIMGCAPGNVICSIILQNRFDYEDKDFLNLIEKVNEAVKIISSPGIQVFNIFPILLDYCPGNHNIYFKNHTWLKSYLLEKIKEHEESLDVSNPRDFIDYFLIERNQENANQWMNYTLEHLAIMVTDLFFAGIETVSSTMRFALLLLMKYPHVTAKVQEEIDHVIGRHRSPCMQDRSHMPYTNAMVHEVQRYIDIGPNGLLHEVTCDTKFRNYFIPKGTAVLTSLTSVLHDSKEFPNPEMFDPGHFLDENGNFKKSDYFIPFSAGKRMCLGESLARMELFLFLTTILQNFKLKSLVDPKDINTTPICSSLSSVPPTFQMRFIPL", "experiment": "NVS_ADME_rCYP2C13: NovaScreen (NVS) CYP450-related Enzyme Activity (ADME) Assay for rat CYP2C13 (AID 2283121)", "method_in_brief": "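Recombinant rat CYP2C13 with fluorogenic substrate, 0.75 h cell-free incubation; primary screen in duplicate at 10 uM, actives followed in concentration series. Fluorescence loss relative to acetonitrile control indicates inhibition.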", "values": [{"smiles": "CC(=NC#N)N(C)Cc1ccc(Cl)nc1", "outcome": "inactive"}, {"smiles": "COc1cccc(C(=O)NN(C(=O)c2cc(C)cc(C)c2)C(C)(C)C)c1C", "AC50": "2.64 µM (active)"}, {"smiles": "CCC(=O)Nc1ccc(Cl)c(Cl)c1", "AC50": "5.42 µM (active)"}, {"smiles": "CC1(C(=O)Nc2ccc(O)c(Cl)c2Cl)CCCCC1", "AC50": "1.37 µM (active)"}]}, {"test_system": "rat CYP3A1, gene 25642", "experiment": "NVS_ADME_rCYP3A1: NovaScreen (NVS) CYP450-related Enzyme Activity (ADME) Assay for rat CYP3A1 (AID 2283126)", "method_in_brief": "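Cell-free recombinant CYP assay with fluorescent substrate, read 0.5 h after dosing. Screened at 10 uM in duplicate, hits at up to 20 uM in concentration-response; loss of signal versus acetonitrile baseline.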", "values": [{"smiles": "CCOP(=O)(OCC)Oc1cc(C)nc(C(C)C)n1", "outcome": "inactive"}, {"smiles": "CCOP(=S)(OCC)Oc1cc(C)nc(C(C)C)n1", "AC50": "6.82 µM (active)"}, {"smiles": "COc1cccc(C(=O)NN(C(=O)c2cc(C)cc(C)c2)C(C)(C)C)c1C", "AC50": "0.331 µM (active)"}, {"smiles": "CCc1cccc(C)c1N(C(=O)CCl)C(C)COC", "note": "(stereo unspecified)", "AC50": "6.49 µM (active)"}, {"smiles": "COP(=O)(OC)SCn1c(=O)oc2cc(Cl)cnc21", "AC50": "9.11 µM (active)"}, {"smiles": "CCOP(=O)(NC(C)C)Oc1ccc(SC)c(C)c1", "note": "(stereo unspecified)", "AC50": "7.98 µM (active)"}, {"smiles": "CCOP(=O)(SC(C)CC)N1CCSC1=O", "note": "(stereo unspecified)", "AC50": "6.64 µM (active)"}, {"smiles": "CCC(=O)Nc1ccc(Cl)c(Cl)c1", "AC50": "4.74 µM (active)"}, {"smiles": "O=C(O)c1cc(Oc2ccc(C(F)(F)F)cc2Cl)ccc1[N+](=O)[O-]", "AC50": "5.89 µM (active)"}, {"smiles": "Cc1cc(C2CC2)nc(Nc2ccccc2)n1", "AC50": "10.7 µM (active)"}, {"smiles": "CNc1cnn(-c2cccc(C(F)(F)F)c2)c(=O)c1Cl", "AC50": "2.91 µM (active)"}]}, {"target": "human Acetylcholinesterase (AChE), ACHE (gene 43) (UniProt P22303)", "sequence (P22303 whole entry, looked up)": "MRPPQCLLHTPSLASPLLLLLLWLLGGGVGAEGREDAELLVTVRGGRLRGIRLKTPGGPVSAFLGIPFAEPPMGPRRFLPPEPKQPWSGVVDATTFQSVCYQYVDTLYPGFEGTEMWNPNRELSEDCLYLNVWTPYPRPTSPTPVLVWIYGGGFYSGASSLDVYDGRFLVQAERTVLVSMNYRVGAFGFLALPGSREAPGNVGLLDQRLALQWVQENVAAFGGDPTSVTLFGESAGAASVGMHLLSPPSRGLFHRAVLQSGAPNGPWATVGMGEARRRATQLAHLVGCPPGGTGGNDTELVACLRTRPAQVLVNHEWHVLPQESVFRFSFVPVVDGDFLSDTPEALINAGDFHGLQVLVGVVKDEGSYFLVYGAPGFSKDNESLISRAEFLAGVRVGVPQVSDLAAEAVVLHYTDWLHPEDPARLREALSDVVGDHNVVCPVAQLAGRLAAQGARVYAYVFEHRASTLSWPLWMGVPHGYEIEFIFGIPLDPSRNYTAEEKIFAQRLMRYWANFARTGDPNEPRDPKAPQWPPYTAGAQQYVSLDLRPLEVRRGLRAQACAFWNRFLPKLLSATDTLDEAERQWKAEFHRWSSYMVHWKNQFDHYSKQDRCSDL", "experiment": "NVS_ENZ_hAChE: NovaScreen (NVS) Enzymatic Assay for human Acetylcholinesterase (AChE) (AID 2283129)", "method_in_brief": "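Cell-free colorimetric enzyme-activity assay; compounds read 0.33 hour after dosing, loss of signal vs DMSO baseline. Primary screen in duplicate at 25 uM single concentration, with active compounds retested in concentration series.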", "values": [{"smiles": "CC(=NC#N)N(C)Cc1ccc(Cl)nc1", "AC50": "22.4 µM (active)"}, {"smiles": "COP(=O)(OC)SCn1c(=O)oc2cc(Cl)cnc21", "AC50": "6.65 µM (active)"}, {"smiles": "CNC(=O)Oc1cccc2c1OC(C)(C)O2", "AC50": "1.36 µM (active)"}, {"smiles": "CNC(=O)ON=C(C)SC", "AC50": "25 µM (active)"}, {"smiles": "COP(=O)(OC)OC(Br)C(Cl)(Cl)Br", "note": "(stereo unspecified)", "AC50": "3.67 µM (active)"}, {"smiles": "CCC(=O)Nc1ccc(Cl)c(Cl)c1", "outcome": "inactive"}, {"smiles": "CCOP(=S)(OCC)OC(Cl)C(Cl)(Cl)Cl", "note": "(stereo unspecified)", "AC50": "8.21 µM (active)"}, {"smiles": "CNC(=O)ON=C(SC)C(=O)N(C)C", "AC50": "12 µM (active)"}]}]}
